Sampled rows, rich in hits. Any-hit rate of the full collection: about 6.3%.
RORgamma inh – blocks mouse ROR gamma transcriptional activity; Drosophila S2 Gal4-RORgamma UAS-luciferase reporter, 20 h; hit rate 5.4% among 310,000; Potency, µM (titrated, usually from 53.6 µM), actives largely listed as inhibitors; AID 2551; P51450; also: nearly all actives have a fitted effect of over 60% in size
Target sequence (P51450 whole entry, looked up, the tested form may be a part): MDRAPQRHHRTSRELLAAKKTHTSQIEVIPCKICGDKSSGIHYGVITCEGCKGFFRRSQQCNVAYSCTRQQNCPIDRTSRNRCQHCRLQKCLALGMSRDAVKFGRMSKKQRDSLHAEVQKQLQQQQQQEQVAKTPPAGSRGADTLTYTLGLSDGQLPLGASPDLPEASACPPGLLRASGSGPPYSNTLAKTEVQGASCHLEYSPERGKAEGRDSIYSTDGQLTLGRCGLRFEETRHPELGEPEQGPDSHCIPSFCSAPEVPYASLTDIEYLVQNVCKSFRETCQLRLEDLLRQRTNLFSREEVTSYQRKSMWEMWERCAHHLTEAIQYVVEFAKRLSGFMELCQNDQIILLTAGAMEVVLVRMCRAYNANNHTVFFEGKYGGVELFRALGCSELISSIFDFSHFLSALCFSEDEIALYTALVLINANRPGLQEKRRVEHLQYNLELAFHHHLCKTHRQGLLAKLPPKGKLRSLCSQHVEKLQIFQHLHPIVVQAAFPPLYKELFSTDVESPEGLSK
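Stable Schneider cell line, Gal4 DNA-binding domain fused to ROR gamma, UAS-luciferase. Cmpd 1 hr RT → CuSO4 700 uM final → 20 hr RT → luciferase reagent 10 min → luminescence.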
VP16 counter – counter-screen for ROR gamma inhibitors: Gal4-VP16 reporter; Potency, µM (series often up to 53.6 µM), most hits filed as inhibitors; AID 2546; hit rate 3.5% among 310,000; Drosophila S2 Gal4-VP16 UAS-luciferase, luminescence, 20 h;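 also: Gal4-VP16 expression switched on by copper sulfate through the metallothionein promoter; nearly all actives have a fitted effect of over 50% in size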
ATXN viability – reduces viability in counter-screen for ATXN expression inhibitors; S2 cells (HEK-293 line with an ATXN2-luciferase reporter) viability, CellTiter-Fluor protease fluorescence, 24 h; hit rate 0.49% among 400,000; Potency, µM (doses to about 56.7 µM), most hits filed as cytotoxic; also: nearly all actives have a fitted effect of over 40% in size
TGFb inhibitor – inhibitors of TGF-b signaling; Potency, µM (top dose mostly 46.1 µM), hits mostly inhibitors; HepG2 CAGA-GFP TGF-b/SMAD3 reporter, GFP fluorescence, 18 h; TGF-beta stimulated, 500 pg/mL final; hit rate 1.2% among 410,000; also: nearly all actives have a fitted effect of over 65% in size
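Using HEPG2 CAGA-GFP reporter cells at 1000 cells/well, we pinned test compounds, stimulated with recombinant TGF-beta (500 pg/mL final) and measured total well GFP after 18 h.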
ATXN2 expr inh – reduces ATXN2 reporter expression in HEK-293 cells | hit rate 0.72% among 360,000 | Potency, µM (highest dose often 57 µM), actives largely listed as inhibitors | AID 1745845 | HEK-293 ATXN2-luciferase reporter, luminescence, 24 h; also: nearly all actives have a fitted effect of over 55% in size
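qHTS (up to 57 uM final) was run with 24 h compound exposure of reporter cells at 37 °C. Each well was multiplexed: SteadyGlo luminescence measured ATXN2-luciferase expression after a fluorogenic Gly-Phe-AFC viability readout (25 uM final).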
HepG2 tox – HepG2 cytotoxicity, counter-screen for TGF-b inhibitors | HepG2 CAGA-GFP viability, ATP luminescence, 18 h | hit rate 0.76% among 410,000 | Potency, µM (titrated, usually from 46.1 µM), actives largely listed as cytotoxic
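HepG2 CAGA-GFP cells (1000/well, DMEM with 1% FBS) received compound, then TGF-beta at 500 pg/mL final, and were incubated 18 hours at 37 degrees C. Viability was read by CellTiter-Glo luminescence. Media-only wells were set as complete cell-killing and DMSO as no toxicity.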
Hits are given with their value; – = inactive; ? = inconclusive; · = not tested or not shown; [ ] = dose if it differs, or a comment. Calls follow the shape of the dose curve; as a rule, active = well fitted curve in the direction sought with a large enough effect; inconclusive = small, poorly fitted or top-dose-only effect, or another doubt; inactive = no such curve, though single readings can be large; an effect the other way counts as inactive or inconclusive.

SMILES | RORgamma inh | VP16 counter | ATXN viability | TGFb inhibitor | ATXN2 expr inh | HepG2 tox
CCOC(=O)c1ccc(N2C(=O)c3[nH]nc(-c4ccccc4)c3C2c2cccs2)cc1 (stereo not drawn) | · | · | · | 7.08µM | · | –
CCc1nc2ccc(C(=O)NCCOc3ccc(OC)cc3)cn2c1N(C)CCCc1ccccc1 | · | · | ? | 14µM | ? | –
CCCc1nc2c3ccccc3ccn2c1Cc1ccccc1 | · | · | · | ? | – | –
Cc1ccc(Cn2cccc2C2=NC(C)CO2)cc1 (stereo not drawn) | 18µM | – | – | – | – | –
Oc1cccc(C(Nc2nccs2)c2ccc3cccnc3c2O)c1 (stereo not drawn) | 1.4µM | 3.5µM | – | 14µM | ? | –
Oc1ccccc1-c1cc(-c2ccc(F)cc2)n[nH]1 | ? | – | – | – | – | –
Cc1ccc(NC(=O)Cn2c(=O)n(Cc3ccccc3)c(=O)c3c(C)c(C(=O)N(C)C)sc32)c(C)c1 | · | · | ? | – | – | –
O=S(=O)(NC(=S)c1ccccc1)c1ccccc1 | · | · | – | – | – | –
CCCCn1nnnc1C1(C)CCC(=O)N1C1CC1 (stereo not drawn) | · | · | – | · | – | ·
O=C(O)c1ccc(Nc2ncc3c(n2)-c2ccc(Cl)cc2C(c2c(F)cccc2F)=NC3)cc1 | · | · | · | · | – | ·
COc1cccc(Nc2sc(C(=O)c3ccc(Cl)cc3)c(N)c2C(=O)NCCc2ccc(OC)c(OC)c2)c1 | · | · | ? | ? | ? | –
S=C(NCc1cccs1)Nc1ccc(Br)cc1Cl | ? | – | – | ? | – | –
O=C(COc1ccccc1)Nc1nnc(-c2ccc(F)cc2)o1 | ? | 6.3µM | – | – | – | –
CCN(C(=O)CCS(=O)(=O)c1cc2[nH]c(=O)c(=O)[nH]c2cc1C)c1ccccc1 | · | · | · | – | · | –
Cc1ccc(-n2c(SCc3ccccc3F)nc3[nH]ncc3c2=O)cc1Cl | · | · | 35µM | ? | ? | –
COc1ccc(N2CCN(C(=O)c3cccc(F)c3)CC2)c([N+](=O)[O-])c1 | – | – | – | – | – | –
COCc1c(C(=O)N2CCN(C3CCCC3)CC2)cnn1-c1nccc(-c2cccs2)n1 | · | · | – | · | · | ·
COc1ccc(-n2c(Cc3cccn3C)nnc2SCC(=O)Nc2ccc(C)c(Cl)c2)cc1 | ? | 11µM | – | ? | – | –
CCOc1ccc(S(=O)(=O)N2CCCC(C(=O)Nc3ccccc3)C2)cc1 (stereo not drawn) | ? | – | – | – | – | –
N#CCCn1cc(/C=C2\NC(=S)N(c3ccccc3)C2=O)c(-c2ccc(-c3ccccc3)cc2)n1 | – | – | ? | 10µM | ? | –
O=c1c(CCc2ccccc2)nc2cnc(Oc3cccc(Cl)c3)nc2n1C[C@H]1CCCO1 | – | – | · | · | · | ·
Cc1cc(C)n(-c2cccc(C(=O)NCC3Cc4cccc(-c5ccccn5)c4O3)c2)n1 (stereo not drawn) | · | · | – | · | · | ·
O=C(c1ccc(C(F)(F)F)cc1)N1CCN(S(=O)(=O)c2ccc3c(c2)OCCCO3)CC1 | 13µM | – | – | ? | – | –
O=C(COc1cccc(Cl)c1)NNC(=S)Nc1ccccc1 | 0.89µM | 1µM | – | – | – | –
O=c1c2cc(N3CCOCC3)ccc2[nH]c(=S)n1CCc1ccccc1 | 2µM | 3.2µM | · | – | – | –
SMILES | RORgamma inh | VP16 counter | ATXN viability | TGFb inhibitor | ATXN2 expr inh | HepG2 tox
O=C(Cn1cc(SCc2ccc(Cl)cc2)c2ccccc21)N1CCCC1 | · | · | · | – | · | –
CN(C)C(=O)c1ccc2c(c1[N+](=O)[O-])C(=O)c1ccccc1C2=O | 2.24µM | 3.55µM | – | 10µM | – | –
COc1cc(NC(=O)c2cc(Cl)ccc2Cl)ccc1-c1cc2ccccc2oc1=O | – | – | – | – | – | –
S=C1Cc2ccccc2C(c2ccc(Cl)cc2)N1 (stereo not drawn) | 6.3µM | 5.6µM | – | – | – | –
Brc1ccc2[nH]c3c(c2c1)CCC3 | – | – | ? | – | – | –
O=C(Nc1ccc2c(c1)OCO2)c1ccc2nc([C@@H]3O[C@H](CO)[C@H](O)[C@H](O)[C@H]3O)[nH]c2c1 | · | · | – | – | – | –
O=C(CC(c1ccco1)S(=O)(=O)c1ccccc1)c1ccc(F)cc1 (stereo not drawn) | 2.5µM | 11µM | – | – | – | –
CCC(C)C(=O)OC1CCC=C2C=CC(C)C(CCC3CC(O)CC(=O)O3)[C@@H]21 (stereo partly drawn) | – | – | · | · | · | ·
COc1ccccc1NC(=S)NC(=O)c1c(-c2ccccc2Cl)noc1C | 2.5µM | 16µM | – | – | · | –
S=c1[nH]nc(COc2ccc(Cl)cc2)n1-c1ccc(Cl)cc1 | 5.6µM | ? | – | – | – | –

Screening results deposited in PubChem by National Center for Advancing Translational Sciences (NCATS).
